Bioassay records deposited in PubChem BioAssay by National Center for Advancing Translational Sciences (NCATS).
Rows were chosen to be rich in hits. Some 0.43% of all compounds tested hit in one or more screens of this group.
aGlu spleen mod – inhibitors or activators of human alpha-glucosidase in spleen homogenate | Potency, µM (highest dose often 79.9 µM), hits mostly inhibitors | hit rate 0.006% among 240,000 | human spleen homogenate, 4-MU-alpha-glucoside fluorescence | AID 2112
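Compounds were titrated against alpha-glucosidase in spleen homogenate at pH 5.0, with 1 mM 4-methylumbelliferyl substrate for 40 min at 37 C. Reactions were quenched with pH 10 NaOH/glycine and fluorescence measured.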
GLA inh pH 4.5 – blocks human alpha-galactosidase A at pH 4.5 | 230,000 tested, under 10 active | activity change, negative = inhibition, % at 105 µM | purified enzyme, 4-MU-alpha-Gal fluorescence, pH 4.5 | AID 1467
GAA inh – blocks human lysosomal alpha-glucosidase. P10253. purified human GAA, 4-MU-alpha-glucoside fluorescence. Potency, µM (doses to about 76.9 µM), usual class: inhibitors. hit rate 0.005% among 200,000
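Read-out is 4-methylumbelliferone fluorescence (Ex 365/Em 440 nm) after NaOH/glycine stop at pH 10. Enzyme 4 nM, substrate 400 uM, pH 5.0 citrate buffer, 20 min room temperature; AC50 from Hill-equation concentration-response.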
GAA glycogen – inhibitors or activators of human alpha-glucosidase glycogen cleavage. P10253. recombinant GAA, glycogen substrate, Amplex Red glucose oxidase fluorescence. Potency, µM (top dose mostly 76.4 µM), usual class: inhibitors. hit rate 0.38% among 300,000;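 also: the screen sought inhibitors and activators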
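Natural-substrate format: glycogen cleavage by 4 nM human enzyme, glucose read by Amplex Red coupling (Ex 573, Em 610 nm). Normalized to enzyme and no-enzyme controls.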
N370S GC mod – inhibitors or activators of N370S glucocerebrosidase for Gaucher disease; N370S GC spleen homogenate, 4MU-glucoside fluorescence; Potency, µM (top dose mostly 59.4 µM), hits mostly inhibitors; hit rate 0.092% among 330,000; AID 2101
aGal spleen mod – inhibitors or activators of human alpha-galactosidase in spleen homogenate; P06280; human spleen homogenate, 4MU-alpha-Gal fluorescence, 40 min; Potency, µM (top dose mostly 80 µM), most hits filed as inhibitors; hit rate 0.008% among 240,000; AID 2107
Target sequence (P06280 32-429 limits assumed): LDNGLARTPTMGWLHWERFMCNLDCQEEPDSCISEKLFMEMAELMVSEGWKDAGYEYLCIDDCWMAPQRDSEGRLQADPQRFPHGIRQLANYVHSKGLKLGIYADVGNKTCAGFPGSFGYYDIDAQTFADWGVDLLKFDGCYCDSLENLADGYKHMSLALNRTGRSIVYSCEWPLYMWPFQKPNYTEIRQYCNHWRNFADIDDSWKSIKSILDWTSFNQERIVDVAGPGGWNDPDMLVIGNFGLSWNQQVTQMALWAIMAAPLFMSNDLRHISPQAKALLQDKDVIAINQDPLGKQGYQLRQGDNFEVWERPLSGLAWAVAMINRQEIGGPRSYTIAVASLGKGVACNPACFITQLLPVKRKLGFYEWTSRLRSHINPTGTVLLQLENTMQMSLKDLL
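Fluorogenic readout (Ex 365/Em 440 nm) of 4-methylumbelliferone released from 1 mM 4-MU-alpha-galactoside by spleen homogenate, 40 min at 37C, pH 5.0. Data normalized to no-enzyme and enzyme controls; Hill-equation AC50 from compound titrations.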
Hits are given with their value; – = inactive; ? = inconclusive; · = not tested or not shown; [ ] = dose if it differs, or a comment. Calls follow the shape of the dose curve; as a rule, active = well fitted curve in the direction sought with a large enough effect; inconclusive = small, poorly fitted or top-dose-only effect, or another doubt; inactive = no such curve, though single readings can be large; an effect the other way counts as inactive or inconclusive.

SMILES	aGlu spleen mod	GLA inh pH 4.5	GAA inh	GAA glycogen	N370S GC mod	aGal spleen mod
C=C1CCC[C@]2(C)C[C@H]3OC(=O)[C@H](CNCCc4ccccc4OC)C3CC12 (stereo partly drawn)	–	–	·	·	–	–
CN(Cc1cccs1)c1nc(-c2cccnc2)nc2ccccc12	–	–	–	–	–	–
COc1ccc(S(=O)(=O)Nc2c(C(=O)O)[nH]c3ccc(OC)cc23)cc1	·	·	·	?	–	·
CCC1=C[C@@H]2CN(C1)Cc1c([nH]c3ccccc13)[C@@](C(=O)OC)(c1cc3c(cc1OC)N(C)[C@H]1[C@@](O)(C(=O)OC)[C@H](OC(C)=O)[C@]4(CC)C=CCN5CC[C@]31[C@@H]54)C2	–	·	·	·	–	–
Oc1ccc(/C=N/Nc2ccccc2)cc1	–	–	–	?	–	–
CCn1c(SCC(=O)c2ccc(O)c(O)c2)nnc1-c1ccccc1	–	–	?	7.9µM	–	–
Oc1ccc(-c2nc3ccccn3c2NCc2ccc3c(c2)OCO3)cc1	–	–	–	35.5µM	?	–
CC(=O)Nc1sc2c(c1C(c1cccc(Cl)c1)N1CCN(CCO)CC1)CCCC2 (stereo not drawn)	–	–	–	–	17.8µM	–
COc1cc(-c2nnc(SCc3cc(=O)oc4cc(O)c(O)cc34)o2)cc(OC)c1OC	–	–	–	15.8µM	–	–
CC(C)(CCCCCCCCCCC(C)(C)CC(=O)O)CC(=O)O	–	·	·	·	–	–
CC(C)C1Nc2c(O)cc(Cl)c([N+](=O)[O-])c2C2C=CCC21 (stereo not drawn)	–	–	–	14µM	–	–
COC(=O)c1c(NC(=O)COC(=O)CCNS(=O)(=O)c2ccccc2)sc(C)c1C	·	·	·	·	–	·
CC(=O)Nc1ccc(N/C=C/C(=O)c2ccco2)cc1	–	–	–	–	–	–
CC(C)C[C@H](NC(=O)[C@H](CC(C)C)NC(=O)[C@@H](Cc1c[nH]c2ccccc12)NC(=O)[C@H](Cc1ccccc1)NC(=O)[C@@H](Cc1c[nH]c2ccccc12)NC(=O)[C@H](CCC(N)=O)NC(=O)[C@H](CCC(N)=O)NC(=O)[C@@H]1CCCN1C(=O)[C@H](CCCCN)NC(=O)[C@@H]1CCCN1C(=O)[C@@H](CCCNC(=N)N)NC(=O)[C@@H]1CCCN1C(=O)CNC(=O)[C@H](CC(C)C)NC(=O)[C@H](CC(C)C)NC(=O)[C@H](Cc1ccc(O)cc1)NC(=O)CNC(=O)[C@H](C)NC(=O)[C@H](CO)NC(=O)[C@H](CC(N)=O)NC(=O)[C@H](CC(C)C)NC(=O)[C@@H](NC(=O)[C@H](Cc1c[nH]c2ccccc12)NC(=O)CN)[C@@H](C)O)C(N)=O	–	·	·	·	–	–
O=C(/C=C/Nc1ccccc1O)c1ccco1	–	–	·	15.7µM	–	–
Cc1ccc(-c2nnc(Nc3ccc(O)cc3)c3ccccc23)cc1S(=O)(=O)N1CCN(C)CC1	·	·	·	15.8µM	·	·
NC(N)=N/N=C/c1ccccc1	–	–	–	–	–	–
C#CCOCCOCCOCCNc1nc(N2CCN(C(=O)CCCCCCCCCCNC(=O)[C@H](CCCCN)n3cc(C[C@@H](C)CC)nn3)CC2)nc(N2CCN(C(=O)CCCCCCCCCCNC(=O)[C@@H]([C@H](C)O)n3cc(C)nn3)CC2)n1	·	·	·	·	11µM	·
Oc1ccc(NC(=S)N=Nc2c(O)[nH]c3ccccc23)cc1	–	–	–	40µM	–	–
COc1ccc(SCC(c2ccccc2)N2CCN(CC(C)C)CCC2=O)cc1 (stereo not drawn)	–	·	·	·	–	–
C#CCOCCOCCOCCNc1nc(N2CCN(C(=O)CCCCCCCCCCNC(=O)[C@H](CCC(=O)O)n3cc(CCCCCN)nn3)CC2)nc(N2CCN(C(=O)CCCCCCCCCCNC(=O)[C@@H]([C@H](C)O)n3cc(C)nn3)CC2)n1	·	·	·	·	–	·
CNc1c(N)c(=O)oc2ccccc12	–	–	–	–	–	–
COC(=O)C1=C(C(=O)OC)[C@@H]2Nc3ccccc3[C@@]23C[C@@H](C(=O)OC)N(S(=O)(=O)c2ccc(Br)cc2)C3=N1	–[17.4 µM]	–	·	·	–[12.8 µM]	–[17.5 µM]
CCc1nnc(N/N=C/c2c(C)[nH]c3ccccc23)n1N	–	–	–	7.94µM	–	–
Cc1ccc(-c2nc3ncccn3c2Nc2ccc3c(c2)OCO3)o1	–	–	–	10µM	–	–
SMILES	aGlu spleen mod	GLA inh pH 4.5	GAA inh	GAA glycogen	N370S GC mod	aGal spleen mod
COCCNc1c(-c2ccc(O)cc2)nc2ccc(Cl)cn12	–	–	–	10µM	?	–
Cc1ccc2[nH]c(-c3ccc(F)cc3F)cc(=O)c2c1	–	–	·	·	–	–
COc1cc2cc3c4c(cc(OC)c(OC)c4c2cc1OC)CCN3C	–	–	·	·	–	?
C[C@H]1COC(=O)O1	–	·	·	·	–	–
COc1cc(C2Nc3cccc4cccc(c34)N2)ccc1O	·	·	·	–	–	·
C=C(C)c1cccc(C(C)(C)NC(=O)Nc2cccnc2)c1	·	·	·	–	22.4µM	·
COc1ccc(Br)cc1CNC(=O)Nc1cccs1	–	–	–	?	–	–
C/C(O)=C\c1nc2ccccc2oc1=O	–	–	–	10µM	–	–
CC1(C)CC(=O)C=C(NNC(=O)c2ccccc2O)C1	–	–	–	45µM	–	–
Brc1ccc(C2C3=C(Nc4ncnn42)c2ccccc2OC3c2ccncc2)cc1 (stereo not drawn)	–	–	–	–	14µM	–
COCCNC(=O)COc1ccc(OCCNC[C@H](O)COc2ccccc2)cc1	–	·	·	·	–	–
Cc1cc(O)c(C(C)C)cc1NS(=O)(=O)c1ccccc1	–	–	–	9.9µM	–	–
Cc1cc(Nc2ccccc2)n(-c2ccccc2)n1	–	–	–	12.5µM	–	–
CSCC[C@H](NC(=O)CN)C(=O)N[C@@H](CC(=O)O)C(=O)N[C@@H](CO)C(=O)N[C@@H](CC(C)C)C(=O)N[C@@H](C)C(=O)N[C@@H](Cc1ccccc1)C(=O)N[C@@H](CO)C(=O)NCC(=O)NCC(=O)N[C@@H](CC(C)C)C(N)=O	–	·	·	·	–	–
CC(=O)Nc1ccc(S(=O)(=O)NNC(=O)C(=O)NNc2ccccn2)cc1	–	–	–	?	–	–
Cc1cc(SCC(=O)N/N=C/c2ccc(O)c(O)c2)c(C)cc1Br	–	–	–	17.8µM	–	–
CNC(=O)[C@H]1O[C@@H](n2cnc3c(N)ncnc32)[C@H](O)[C@H]1O	–	–	·	·	–	–
Fc1ccc(Nc2nc(-c3ccoc3)nc3ccccc23)cc1	–	·	·	·	16µM	–
CCOC(=O)CCCCC(=O)c1[nH]c(=O)[nH]c1CSc1nc(-c2ccccc2)c(C#N)c(=O)[nH]1	–	–	?	35µM	–	–
CS(=O)(=O)Cc1nc2ccccc2oc1=O	–	–	–	5.6µM	–	–
CC[C@H](C)[C@H](NC(=O)[C@H](Cc1ccccc1)NC(=O)[C@H](CC(C)C)NC(=O)[C@H](CCSC)NC(=O)[C@H](CCC(=O)O)NC(=O)[C@H](CCC(=O)O)NC(=O)[C@H](CC(=O)O)NC(=O)[C@H](CO)NC(=O)[C@@H]1CCCN1C(=O)[C@H](CCCCN)NC(=O)[C@@H](N)[C@@H](C)O)C(=O)N[C@@H](Cc1ccc(O)cc1)C(=O)NCC(=O)N[C@@H](Cc1cnc[nH]1)C(=O)N[C@@H](Cc1ccc(O)cc1)C(=O)N[C@@H](CCCCN)C(=O)N[C@@H](CCC(N)=O)C(=O)N[C@@H](C)C(=O)N[C@H](C(=O)N[C@H](C(=O)NCC(=O)N[C@@H](CC(=O)O)C(=O)N[C@H](C(=O)N[C@@H](CC(N)=O)C(=O)N[C@H](C(=O)N[C@@H](CCC(=O)O)C(=O)N[C@@H](CCCNC(=N)N)C(=O)N1CCC[C@H]1C(=O)NCC(=O)N[C@@H](CCSC)C(=O)N[C@@H](CC(C)C)C(=O)N[C@@H](CC(=O)O)C(=O)N[C@@H](Cc1ccccc1)C(=O)N[C@H](C(=O)O)[C@@H](C)O)[C@@H](C)O)[C@@H](C)CC)C(C)C)[C@@H](C)O	–	·	·	·	–	–
